A selection: hits, their analogues and other compounds. The true share with any hit is near 12%.
TDP1 block – qHTS Assay for Inhibitors of Tyrosyl-DNA Phosphodiesterase (TDP1); hit rate 0.28% among 350,000; Potency, µM (series often up to 130 µM), most hits filed as inhibitors; recombinant TDP1, AlphaScreen DNA substrate cleavage; further: nearly all actives have a fitted effect of over 40% in size
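Steps: enzyme plus compound, 15 min RT; add biotin/phosphotyrosine-FITC oligonucleotide (15 nM final), react 5 min; add donor/acceptor beads (10 ug/ml final), 10 min; read AlphaScreen. Tdp1 at 1 nM final.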
JMJD2A Tudor inh – qHTS Assay for Inhibitors of JMJD2A-Tudor Domain; Potency, µM (highest dose often 114 µM), usual class: inhibitors; hit rate 4.4% among 390,000; AID 504339, 2011; Lysine-specific demethylase 4A (Homo sapiens), O75164; AlphaScreen JMJD2A-Tudor / H3K4me3 peptide binding; further: nearly all actives have a fitted effect of over 50% in size
Sfp inh – qHTS Assay for Inhibitors of Bacillus subtilis Sfp phosphopantetheinyl transferase (PPTase). Biochemical Sfp PPTase activity, qHTS. Potency, µM, most hits filed as inhibitors. hit rate 3.5% among 310,000. AID 1490, 2009. 4'-phosphopantetheinyl transferase ffp (Bacillus subtilis), Q9F4F7;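 further: the enzyme is Sfp with the accession as filed and its product quenches rhodamine fluorescence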
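Sfp 15 nM + cpd, 15 min RT; start w/ rhodamine-CoA 5 uM, BHQ-2-YbbR 12.5 uM (final); 50 mM Hepes pH 7.6, 10 mM MgCl2, 0.01% NP-40, 0.01% BSA; read 525/598 nm at 0 and 30 min.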
G9a block – qHTS Assay for Inhibitors of Histone Lysine Methyltransferase G9a | Potency, µM (series often up to 102 µM), usual class: inhibitors | G9a H3K9 monomethylation, AlphaScreen, 2 h | AID 504332, 2011 | hit rate 8.8% among 350,000 | Histone-lysine N-methyltransferase EHMT2 (Homo sapiens), Q96KQ7; further: nearly all actives have a fitted effect of over 75% in size
Target sequence (Q96KQ7 913-1193 limits assumed): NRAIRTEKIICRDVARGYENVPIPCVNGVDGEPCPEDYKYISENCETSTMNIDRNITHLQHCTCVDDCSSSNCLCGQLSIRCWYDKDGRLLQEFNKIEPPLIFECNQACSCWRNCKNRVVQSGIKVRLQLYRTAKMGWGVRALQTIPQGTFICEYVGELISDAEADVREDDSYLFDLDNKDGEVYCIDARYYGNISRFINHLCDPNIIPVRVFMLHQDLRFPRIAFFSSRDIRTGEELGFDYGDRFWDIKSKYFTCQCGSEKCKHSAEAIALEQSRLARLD
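AlphaScreen detection with an anti-monomethyl H3K9 antibody quantified product after a 2 h room-temperature reaction containing 500 nM biotinylated H3K9 peptide, 20 µM SAM and 20 nM enzyme, which had been preincubated 15 min with compound.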
BAZ2B block – qHTS Assay for Inhibitors of BAZ2B | hit rate 4.4% among 360,000 | Bromodomain adjacent to zinc finger domain protein 2B (Homo sapiens), Q9UIF8 | AlphaScreen BAZ2B-H3K14Ac peptide displacement | Potency, µM (doses to about 114 µM), actives largely listed as inhibitors; further: nearly all actives have a fitted effect of over 60% in size
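Complex of BAZ2B and biotin-H3K14Ac (50 nM apiece) forms over 30 min at RT, then faces library compounds up to 110 uM for another 30 min; AlphaScreen beads added, 20 min dark incubation, luminescence read.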
HP1b chromo inh – HTS for Inhibitors of HP1-beta Chromodomain Interactions with Methylated Histone Tails | Chromobox protein homolog 1 (Homo sapiens), P83916 | AlphaScreen HP1-beta / biotin-H3K9me3 peptide binding | Potency, µM (series often up to 114 µM), hits mostly inhibitors | hit rate 0.56% among 390,000; further: nearly all actives have a fitted effect of over 70% in size
Target sequence (P83916 whole entry, looked up): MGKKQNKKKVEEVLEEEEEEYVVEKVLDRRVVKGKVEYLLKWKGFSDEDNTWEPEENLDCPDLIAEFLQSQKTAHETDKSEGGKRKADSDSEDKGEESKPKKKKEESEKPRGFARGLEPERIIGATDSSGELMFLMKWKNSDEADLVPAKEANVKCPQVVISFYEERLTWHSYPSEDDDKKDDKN
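AlphaScreen: HP1-beta (50 nM) preformed 30 min with biotin-H3(1-18)K9me3 peptide (50 nM) in PBS pH 7.4, 0.01% Tween-20. Compound added for 30 min at RT, then streptavidin donor/nickel chelate acceptor beads (10 ug/mL) for 30 min.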
A number is an active result; – = inactive; ? = inconclusive; · = no result shown; ! = not active in a repeat; [ ] = remark or other dose. The call rests on the fitted dose curve; in most records, active means well fitted curve in the direction sought with a large enough effect; inconclusive means small, poorly fitted or top-dose-only effect, or another doubt; inactive means no such curve, though single readings can be large; an effect the other way counts as inactive or inconclusive.

SMILES | TDP1 block | JMJD2A Tudor inh | Sfp inh | G9a block | BAZ2B block | HP1b chromo inh
O=c1cnnc(N/N=C/c2ccc3c(c2)OCO3)[nH]1 | – | –[11.4 µM] | ? | 45µM | – | –
CCOC(=O)C1(Cc2cccc(Cl)c2)CCCN(C(=O)c2c(CC)noc2C)C1 (stereo not drawn) | – | – | – | ? | – | –
COC(=O)C(C(=O)OC)[C@@H](NC(=O)OCc1ccccc1)c1ccccc1 | – | · | – | · | · | ·
COCCN1Cc2cccc(C(=O)Nc3ccc(C(=O)OC)cc3)c2C1=O | – | – | · | – | · | –
Cc1ccccc1CN1CCCC(C(=O)N2CCCCC2)C1 (stereo not drawn) | · | 22µM | – | 25µM | 79µM | ?
FC(F)(F)c1ccccc1-n1c(-c2ccco2)n[nH]c1=S | · | – | – | 16µM | – | –
O=C(COC(=O)COc1ccc(Cl)cc1Br)NC1CC1 | – | – | · | · | · | –
COc1ccc(C2NC(=O)C(C#N)=C(S)N2c2ccccc2)cc1OC (stereo not drawn) | – | – | 20µM | 45µM | – | –
CC(C)(Oc1ccc(Cl)cc1)C(=O)NCc1ccc(S(N)(=O)=O)cc1 | · | – | – | 44.7µM | ? | –
CC(Nc1nc(Cl)nc2nc[nH]c12)c1ccccc1 (stereo not drawn) | – | – | · | · | · | –
O=C(O)CC1CCC(=C(Cl)Cl)C1 (stereo not drawn) | · | – | – | 45µM | ? | –
Cc1nc(N2CCOCC2)c2nc(-c3ccccc3)n(CC3CCN(C)CC3)c2n1 | – | · | – | · | · | ·
CCCCC[n+]1ccn(-c2nc3ccccc3nc2[N-]S(=O)(=O)c2ccccc2)c1 | · | – | 35µM | – | 20µM | –
CN(C)CCN1C(=O)C(=O)/C(=C(/O)c2ccc(F)cc2)C1c1ccccc1F (stereo not drawn) | – | – | – | 79µM | – | –
CCOC(=O)N1CCN(CCC(=O)Nc2cc(C)ccc2C)CC1 | – | – | – | 50.1µM! | – | ?
O=C(NCc1ccco1)c1ccc2c(c1)N(Cc1ccc(F)cc1)C(=O)c1ccccc1S2(=O)=O | – | – | · | – | – | –
Cc1ccc(NC(=O)CSc2nc3ccc(NC(=O)CCc4ccccc4)cc3s2)c(C)c1 | – | – | · | – | – | –
Cc1ccc2c(Cl)cc(Cl)c(OCC(=O)Nc3cccc(S(=O)(=O)N(C)C)c3)c2n1 | – | – | – | – | – | –
CC1=C/C(=C/N(C)c2ccccc2)C(=O)S1 | · | ? | 28µM | ? | ? | ?
Cc1ccnc2nc(C(=O)OCC(=O)c3ccccc3)nn12 | – | – | · | · | · | –
Cc1ccccc1NC(=O)CSc1n[nH]c(-c2ccccn2)n1 | – | 3.55µM | ? | – | 2.82µM | –
CCc1ccc(C(=O)NNC(=O)CN2C(=O)NC3(CCCC3)C2=O)cc1 | – | – | · | –[12.7 µM] | – | –
CCOC(=O)c1c(NC(=O)COC(=O)CNC(=O)c2ccco2)sc(C)c1C | – | 39.8µM | – | – | ? | –
O=c1ccc2cc3c([nH]c4ccc(Br)cc43)oc-2c1O | – | · | 22µM | ? | 45µM | ·
COc1ccc(N(CC(=O)N2CCc3ccccc3C2)S(C)(=O)=O)cc1Cl | – | – | – | 50µM | – | –
SMILES | TDP1 block | JMJD2A Tudor inh | Sfp inh | G9a block | BAZ2B block | HP1b chromo inh
CCc1ccccc1NC(=O)CCCN1C(=O)CCn2nc(-c3cn(C)c4ccccc34)cc21 | – | – | · | – | – | –
S=c1sc2c(N3CCN(Cc4ccccc4)CC3)ncnc2n1-c1ccccc1 | – | – | – | – | – | –
Cc1ccc(C)c(NC2=C(c3ccc(C(F)(F)F)cc3)C(=O)c3ccccc32)c1 | – | ? | · | – | ? | –
CCOc1ccc2oc(=O)cc(CN3CCN(Cc4ccc(F)cc4)CC3)c2c1 | – | – | · | – | – | –
O=C1c2cccnc2C(Nc2ccccc2)N1Cc1ccco1 (stereo not drawn) | – | 31.6µM | 50.1µM | 25.1µM | 56.2µM | –
COc1cc(OC)cc(C(=O)Nc2cccc(-c3cn4ccsc4n3)c2)c1 | – | ? | · | – | 71µM | –
CC1(C)CC(=O)C(C(=O)C2CCN(S(=O)(=O)c3ccccc3)CC2)C(=O)C1 | – | 100µM | – | – | – | –
O=C(NCCc1cccc(Cl)c1)c1cccc(-n2cnnn2)c1 | – | – | · | 45µM | – | –
CCc1noc(C)c1C(=O)N1CC(C)SC1=Nc1ccc(Cl)cc1 (stereo not drawn) | – | – | · | –[12.7 µM] | – | –
O=C(CN1N=C(c2ccccc2)CCC1=O)NCc1ccc(F)cc1Cl | – | – | · | – | – | –
COc1ccc(NC(=O)N2CCCC3(CCN(S(C)(=O)=O)CC3)C2)cc1 | · | · | – | –[12.7 µM] | · | ·
COc1ccc(N2CC(NC(=O)c3ccc(S(=O)(=O)N4CCCC4)cc3)CC2=O)cc1 (stereo not drawn) | – | – | · | – | – | –
NC(=O)CCC(NC(=O)c1ccc(Cl)cc1)C(=O)O (stereo not drawn) | – | – | – | – | – | –
O=C(Nc1cccc(Cl)c1)C(Cc1ccccc1)n1cccc1 (stereo not drawn) | – | – | · | – | – | –
N#Cc1c2n(c(=S)n(-c3ccccc3)c1=O)CCCCC2 | – | – | – | – | – | –
COc1ccc(/C=C2/SC(=O)N(CCC(=O)Nc3ccc(C)cc3)C2=O)cc1OC | – | · | ? | – | – | ·
Cc1cccc(C)c1NC(=O)CN(C)C(=O)Cc1cccc(C(F)(F)F)c1 | –[0.0935 µM] | – | – | – | – | –
O=C(O)c1cccc(-n2cccc2/C=C/[N+](=O)[O-])c1 | · | 22µM | 32µM | 10µM | 32µM | 20µM
Cc1ccc(Nc2nc(N3CCOCC3)c3ccccc3n2)cc1 | – | – | – | ? | – | –
COc1ccc(N(Cc2ccccc2)N=O)cc1 | · | – | – | 40µM | – | –
COc1ccccc1N1CCN(CC(O)COc2ccc(C)cc2C(C)(C)C)CC1 (stereo not drawn) | – | ? | · | 14.1µM | 31.6µM | ?
CC(C)NC(=O)CC1C(=O)N(Cc2ccccc2)C(C)c2nc3ccccc3n21 (stereo not drawn) | – | – | – | – | – | –

Screening results deposited in PubChem by National Center for Advancing Translational Sciences (NCATS).
